test system: DYRK1B; conditions: concentration: 1 μM, replicates: in singlicate; n = 1
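Further: KINOMEscan kinase panel screen.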

Compound | %Inh
O=C(Nc1n[nH]c2cc(-c3ccsc3)ccc12)C1CC1 [SB-732932] | 12%
CN1c2ccc(-c3ccc(C(N)=O)cc3)cc2-c2[nH]ncc2S1(=O)=O | 24%
Cl.Cl.Cl.N#Cc1ccc(CCNc2nccc(-c3cccc(CN4CCNCC4)c3)n2)cc1 [GSK2137462] | 0%
Cn1cncc1C(=O)NC1CCN(c2ccnc(Nc3ccc(F)cc3)n2)C1 (centres unmarked) [GSK1379717] | 21%
CS(=O)(=O)CCNCc1nc(-c2ccc3ncnc(Nc4ccc5c(cnn5Cc5ccccc5)c4)c3c2)cs1.Cl.Cl [GW569716] | 0%
Cc1cnc(N)c(/C=C/c2cncc(C(=O)NCCc3ccc(Cl)cc3Cl)c2)c1.Cl [GSK190937] | 15%
CNCc1ccc2nc(NC(=O)c3ccc(C(C)(C)C)cc3)cn2c1 | 0%
CNc1cc(-c2ccc3c(N)n[nH]c3c2)nc(N)n1 [GSK2224810] | 43%
CNc1nc(-c2ccc3c(N)n[nH]c3c2)cc(N2C[C@@H](C(=O)Nc3ccccc3)CC[C@H]2C)n1 [GSK2298859] | 0%
COc1ccc(Nc2nccc(N3CCC(NC(=O)c4cc5ccccc5s4)C3)n2)cc1 (centres unmarked) [GSK1379738] | 0%
COc1ccc(CSc2nnc(-c3ccc4nccn4c3)o2)cc1C(F)(F)F | 41%

— paper PMC5540273 (PLoS ONE, 2017)
